# Laboratory results as given in PubChem BioAssay (NCI).
# This is part of a sample that, as a whole, favours compounds with a hit. Of some 83,000 tested, about 20% had one in any assay.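 In brief: 96-well plates, 48 h treatment, single concentration, percent growth endpoint.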 Values without a mark were called inactive. The source made the active and inactive calls. Rule for the calls: active = growth percent below 10; inactive = the rest.
# Tests used:
# Assay in all cases: NCI-60 one-dose screen, 48 h (100 = growth as untreated, 0 = no growth, -100 = all killed)
# Details in all cases: 10 µM unless noted
# HCT-15 colon = tested on: HCT-15 colon
# HT29 colon = tested on: HT29 colon
# SNB-75 CNS = tested on: SNB-75 CNS
# SNB-19 CNS = tested on: SNB-19 CNS
# U251 CNS = tested on: U251 CNS
# PC-3 prostate = tested on: PC-3 prostate
# SK-MEL-5 melanoma = tested on: SK-MEL-5 melanoma
# UACC-62 melanoma = tested on: UACC-62 melanoma
# LOX IMVI melanoma = tested on: LOX IMVI melanoma
# SK-MEL-28 melanoma = tested on: SK-MEL-28 melanoma
# SK-MEL-2 melanoma = tested on: SK-MEL-2 melanoma
# SN12C renal = tested on: SN12C renal
# UO-31 renal = tested on: UO-31 renal
# TK-10 renal = tested on: TK-10 renal
# ACHN renal = tested on: ACHN renal
# CAKI-1 renal = tested on: CAKI-1 renal
# A498 renal = tested on: A498 renal
# CCRF-CEM leukemia = tested on: CCRF-CEM leukemia
# MOLT-4 leukemia = tested on: MOLT-4 leukemia
Compound,growth (HCT-15 colon) [%],growth (HT29 colon),growth (SNB-75 CNS),growth (SNB-19 CNS) [%],growth (U251 CNS),growth (PC-3 prostate),growth (SK-MEL-5 melanoma),growth (UACC-62 melanoma),growth (LOX IMVI melanoma),growth (SK-MEL-28 melanoma) [%],growth (SK-MEL-2 melanoma),growth (SN12C renal) [%],growth (UO-31 renal),growth (TK-10 renal) [%],growth (ACHN renal),growth (CAKI-1 renal),growth (A498 renal),growth (CCRF-CEM leukemia),growth (MOLT-4 leukemia)
O=C(Nc1cc(C(F)(F)F)cc(C(F)(F)F)c1)Nc1ccc(OCc2nnc(-c3ccc(Cl)cc3)o2)c(F)c1,13.6,10.8%,14.8%,23,1.55% (active),3.89% (active),-29.6% (active),27.7%,3.82% (active),28.8,-37.9% (active),11.1,-2.51% (active),21.1,-6.91% (active),4.76% (active),-7.1% (active),6.66% (active),18%
Cc1cc(Nc2nc(-c3ccc(F)cc3)nc3ccccc23)n[nH]1,33.9,22.5%,-21% (active),80.2,88.4%,56.5%,73.7%,40.8%,32.6%,56.3,27.7%,61.6,32%,32.6,39.4%,-7.57% (active),1.89% (active),44.5%,64.1%
O=C(COc1ccccc1)N1N=C(c2ccc(Cl)cc2)CC1c1c[nH]c2ccccc12 (stereo not drawn),62.1,90.4%,66.6%,93.3,58%,63.2%,85.5%,70.9%,59.1%,104,85.3%,62.7,25.7%,93.6,60.8%,46%,72.1%,11.3%,-8.31% (active)
COc1ccc(-n2c(C)cc(-c3ccccc3)c2C)cc1,37.9,12.4%,41.2%,69.6,43.5%,31.7%,-3.53% (active),52.2%,42.1%,58.1,40%,50.5,52.3%,57.3,62.5%,29.3%,35.2%,29.4%,17.8%
CCCCCCCCCN1C(=O)/C(=c2\sc3n(c2=O)C2C(NN=3)N(CC)C(=O)N2CC)c2ccccc21 (stereo not drawn),73,7.96% (active),-14.4% (active),39.7,25.1%,34.3%,72.9%,23.7%,19.4%,41.3,76.2%,66.3,53.4%,71.1,59%,34.8%,18.8%,–,99.7%
Cc1oc2nc[nH]c(=O)c2c1C(=O)/C=C/c1ccc(Cl)cc1Cl,50.6,30.4%,44.6%,84,85.1%,59.2%,81.6%,53.5%,52.2%,89.1,91.3%,67,67.6%,123,66.4%,46.1%,94.3%,–,86.8%
COc1cc(/C=C/C(=O)c2ccc(NC(=O)CN3CCN(c4cc5c(cc4F)c(=O)c(C(=O)O)cn5C4CC4)CC3)cc2)cc(OC)c1OC,18.2,-3.37% (active),76.6%,34.9,-55.8% (active),21.5%,-42.9% (active),-23.5% (active),-54.7% (active),34,30%,10.3,2.96% (active),19.1,10.8%,57.2%,-43.8% (active),-13.7% (active),-1.1% (active)
c1ccc2c(c1)Oc1ccccc1C2C1c2ccccc2Oc2ccccc21,93.3,82.8%,86.2%,97.1,99.3%,85.7%,100%,86.7%,86.5%,110,92.6%,101,73.5%,93.4,87.7%,74.5%,91.8%,98.3%,79.5%
COc1ccc(NC(=O)/N=c2\oc3c(OC)cccc3cc2-c2cc3ccccc3[nH]2)cc1,73.3,57.7%,-8.95% (active),36.2,34.1%,39.3%,60.6%,65.6%,73.1%,81.9,75.9%,78.1,90.4%,42,34.9%,49%,75%,–,112%
O=C(O)Cc1ccc2c(c1)Cc1cccnc1O2,103,99.8%,87.9%,107,102%,101%,99.5%,109%,100%,109,104%,100,94%,92.5,111%,96.9%,104%,100%,102%
CC/C(=C(\c1ccc(O)cc1)c1ccc(OCCN(C)CCN(C)C(=O)CCC(=O)c2c(C)[nH]c(/C=C3\N=C(c4ccc[nH]4)C=C3OC)c2C)cc1)c1ccccc1,34.3,15.5%,92.4%,108,63.2%,61.4%,78.2%,14.2%,33.6%,61.7,96.8%,91.8,46.9%,117,95.5%,71.4%,65.2%,40.8%,71.7%
Nc1c(C(=O)Nc2c(Cl)cccc2Cl)sc2nc3c(cc12)CCCCC3,32.5,34.1%,26.7%,68.5,66.7%,70.6%,66.3%,29%,58.6%,59.2,62.8%,61.7,63.9%,69,58.5%,69.4%,30%,43.7%,54.4%
COc1ccc(-n2cnc3c(sc4ncc(Cl)cc43)c2=O)cc1,101,79.3%,90.3%,108,74.7%,83.1%,99.1%,109%,58%,102,120%,101,5.62% (active),89.9,82.1%,86.6%,76.8%,–,96.6%
CNC(=O)Cc1nc(-c2cccc(NS(=O)(=O)c3c(F)cccc3F)c2F)c(-c2ccnc(Nc3ccccc3)n2)s1,72.1,6.8% (active),58.2%,75.4,86.6%,81.8%,63.2%,5.51% (active),9.18% (active),15.2,55.2%,40.5,27.3%,42.7,10.7%,41.5%,–,87.6%,68.4%
COc1cccc(-c2nc3sccn3c2-c2ccnc(NCCNS(=O)(=O)c3ccccc3)n2)c1,42.9,34%,79.8%,97.3,71.9%,69.2%,28.2%,32.5%,48%,66.4,77.1%,67.9,37.7%,83,44.3%,53.1%,–,42.6%,43.2%
COc1ccc(NC(=O)c2cc3ccccc3nc2Nc2cc(OC)c(OC)c(OC)c2)cc1,36.3,64.3%,69.4%,78.9,54.2%,57.6%,44.3%,64.4%,52.8%,73.2,89.2%,69.7,59.7%,90.7,53%,70.2%,–,43.6%,–
COC1=CC(c2ccc[nH]2)=N/C1=C\c1[nH]c(C)c(CCCn2cc(CCCCCCCCC[C@@H]3Cc4cc(O)ccc4C4CC[C@]5(C)[C@@H](O)CC[C@H]5C43)nn2)c1C (stereo partly drawn),35,23.6%,88.8%,77.7,44.1%,45%,35.5%,12.9%,13.4%,75.9,69.7%,62.4,49.8%,109,40.8%,71%,–,28.1%,–
C=CCOc1cccc(/C=C/C(=O)c2sc(Nc3cccnc3)nc2C)c1,33.5,16.8%,2.22% (active),57.7,50.7%,44.6%,74.9%,59.9%,32.9%,87.1,84.4%,40.9,47.7%,113,54.3%,81%,–,15.2%,76.3%
COc1cc(NCCN=C(N)NC(N)=NC(C)C)c2ncccc2c1,100,61.2%,63.8%,84,79.7%,73.4%,37.2%,102%,89.2%,86.1,-14.2% (active),74.8,81.7%,110,94.1%,95.3%,91.2%,–,67.5%
Nc1ccccc1C#C/C=C\C#Cc1cccc(O)c1,44.1,76.2%,42.8%,88.4,43%,64.2%,34%,23.8%,45.8%,81.7,20.2%,67.2,12.4%,83.8,36.4%,31.3%,–,32%,27.1%
O=C(Nc1ccc(Cl)cc1)c1cc(-c2ccc(F)cc2)c2sc(=O)[nH]c2n1,13.1,16.9%,-5.08% (active),19.3,9.42% (active),10.3%,-86.1% (active),26.9%,8.5% (active),25.4,14.3%,11.9,4.68% (active),20.8,2.34% (active),-12.7% (active),–,16.8%,13.9%
COc1cc(NC(=O)c2cc3ccccc3nc2Nc2ccc(F)cc2)cc(OC)c1OC,31.8,69.3%,60.7%,61.1,35.3%,13.2%,-13.8% (active),37.5%,32.6%,54.2,63.4%,62.3,46.7%,65.3,42.9%,52.4%,–,42.1%,12.4%
